Screening data (PubChem)
BoNT-A LC inh2: BoNT A light chain protease inhibition. multiplex microsphere protease substrate cleavage, flow cytometry. inhibition, % at 10 µM. 0.17% of 360,000 active. AID 588499; further: plate controls were buffer without enzyme for full effect and enzyme alone for no effect
PriA SSB inh: blocks PriA binding to SSB C-terminal tail | AID 1272365 | inhibition, % at 33 µM | AlphaScreen SSBct-PriA binding, biotinylated peptide | 0.6% of 430,000 active; in the data active means inhibition mostly above about 37%, no sharp cut-off; inactive means mostly below about 20%;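 further: plate controls were negative control peptide for no effect and reference peptide for full effect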
BoNT F protease: BoNT F light chain protease inhibition. Multiplex microsphere protease cleavage assay, flow cytometry. inhibition, % at 10 µM. 0.22% of 360,000 active. AID 588497; in the data active means inhibition above about 35%, passing the limit was not always enough; inconclusive means no clear call, values can overlap the other calls; further: plate controls were buffer without enzyme for full effect and enzyme alone for no effect
Bead autofluor: compound fluorescence in toxin protease inhibitor counterscreen | compound autofluorescence counterscreen, microsphere flow cytometry; hits give high values | fluorescence intensity (no concentration beside the values) | 3.1% of 360,000 active | AID 624483; in the data active means fluorescence intensity above about 16000; inconclusive means no clear call, values can overlap the other calls
MazF activator: increases E. coli MazEF RNase cleavage of RNA; P0AE70; FAM/BHQ RNA-DNA oligo cleavage fluorescence, 5 h; activation, % at 20 µM; 0.32% of 350,000 active; in the data active means activation above about 50%
Target sequence (P0AE70 whole entry, looked up): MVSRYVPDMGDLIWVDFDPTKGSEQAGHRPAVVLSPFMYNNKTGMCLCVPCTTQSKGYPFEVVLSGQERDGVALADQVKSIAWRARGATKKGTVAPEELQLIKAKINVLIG
Anthrax LF prot: inhibitors of Bacillus anthracis lethal factor protease. multiplex microsphere protease cleavage assay, LF. inhibition, % at 10 µM. 0.12% of 360,000 active. AID 588501; further: plate controls were buffer without enzyme for full effect and enzyme alone for no effect
* = called active by the depositor; ? = inconclusive; / = no result given. An excerpt weighted towards active compounds, which were near 3.3% of everything screened. Unless noted, no stated cut-off is given here; in the data, active means inhibition above about 30%; inconclusive means no clear call, values can overlap the other calls; inactive means below that.

SMILES	BoNT-A LC inh2	PriA SSB inh	BoNT F protease	Bead autofluor	MazF activator	Anthrax LF prot
COc1ccc(/C=N/NC(=O)C2CCN(c3ncc(C(F)(F)F)cc3Cl)CC2)cc1	?	/	-1	22271*	-16	-2
c1ccc(-c2nnc3sc(-c4ccccn4)nn23)cc1	/	45	/	/	/	/
COCCCn1c(C(C)C)nc2oc3cc(OC)ccc3c(=O)c2c1=O	-1	-3	1	20914*	8	0
Cc1c(C(=O)Nc2cccc([C@H](C)O)c2)nnn1-c1cccc(Cl)c1	/	-7	/	/	/	/
CC1=NNC(=O)C1CCC(=O)O (centres undefined)	/	2	/	/	/	/
COCCCNC(=O)CSc1nc2ccccc2c(=O)n1CCNC(C)=O	/	6	/	/	/	/
CC(=NNC(=S)N1CC2CCC(CC2)C1)c1ccccn1	29	/	60*	2877	6	52*
O=C1CCCN1CN(C(=O)c1ccc2c(c1)OCO2)c1ccc(F)cc1	?	-6	-7	21432*	0	-3
O=c1oc(/C=C/c2ccccc2)nc2sc3c(c12)CCC3	0	-5	-8	4755	324*	1
CCCCN1CCN(Cc2nc(-c3ccc(N4CCOCC4)nc3)no2)CC1	/	-8	/	/	/	/
ON=C1c2ccccc2-c2ccccc21	-2	-6	3	3753	3	1
NC(=O)CSc1nnc(-c2ccc(S(=O)(=O)N3CCCCC3)cc2)n1-c1ccccc1	0	-4	-15	9596	-2	-2
Cc1ccc(Cn2ccc(NC(=O)c3cc(-c4ccc(Br)cc4)on3)n2)cc1	-3	4	-5	16876*	-20	-2
COc1ccc(-c2ccc(/C=C3\C(=O)N(c4ccccc4)N=C3c3ccccc3)o2)c([N+](=O)[O-])c1	1	-10	-16	3606	-4	-6
COc1cccc(C(=O)CN(C(=O)c2ccc(Cl)c(Cl)c2)N2C(=O)c3ccccc3C2=O)c1	?	3	-7	16849*	-2	1
O=c1[nH]c2ccc(Cl)cc2c(-c2ccccc2)c1CN1CCCCC1	/	-6	/	/	/	/
Cc1cc(S(=O)(=O)NCC(c2ccsc2)N2CCOCC2)ccc1F (centres undefined)	/	-3	/	/	/	/
Cc1cccc(OCc2nnc(SCC(=O)NC3CCCC3)n2C)c1	0	0	-2	3674	-3	4
CN1CCN(C2=CC3=CC(=C(C#N)C#N)CCC3CC2)CC1 (centres undefined)	-7	-5	12	17359*	/	0
Cn1cccc1C=NNC(=O)c1cc2ccccc2cc1O	/	43*	/	/	/	/
CCn1c(=O)c(C(=O)CN2c3ccccc3CC2C)c(N)n(Cc2ccccc2)c1=O (centres undefined)	19	39*	-25	2243	2	-2
CCOC(=O)C1CCC2(CC1)C(C#N)=C(N)Oc1n[nH]c(C)c12 (centres undefined)	-2	4	-3	20477*	3	1
CCN(c1ccc(C)c(C)c1)S(=O)(=O)c1ccc2c(c1)CCN2C(=O)CCC(=O)O	-1	-6	-16	12888	-5	-4
O=S(=O)(c1ccccc1)c1cnc(-c2cccnc2)nc1-c1ccccc1	0	-1	-1	22391*	14	-1
Clc1ccc2ccc3cccnc3c2n1	-2	-8	-2	3845	5	-6
SMILES	BoNT-A LC inh2	PriA SSB inh	BoNT F protease	Bead autofluor	MazF activator	Anthrax LF prot
Cc1ccc(OCC(O)CN2CCN(CC(O)COc3ccc(C)cc3)CC2)cc1 (centres undefined)	-3	2	-5	17745*	-5	0
COC(=O)C1=C(O)C(C(=O)OC)C(c2ccc(C)cc2)C(C#N)(C#N)C1c1ccc(C)cc1 (centres undefined)	-9	-20	-12	22296*	5	1
O=[N+]([O-])c1ccc(C=CC=Cc2ccccc2)cc1	19	/	10	3677	68*	16
Cn1ncc(Cl)c1C(=O)N1CCc2ccccc21	1	0	3	10470	-8	0
Cc1ccc(NC(=O)CSc2nnc3c(n2)[nH]c2ccccc23)cc1	0	-3	-12	3731	7	-8
COc1cccc2c1C(=O)c1ccc3ccccc3c1C2=O	34*	27	28	2360	6	28
CCC(c1nnnn1C(C)(C)CC)N(CCCN1CCOCC1)Cc1cc2cccc(C)c2[nH]c1=O (centres undefined)	0	-7	4	11071	-21	-2
Nn1c(SC/C=C/c2ccccc2)nnc1-c1cccnc1	3	-3	4	21822*	6	-3
CC1(C)CC(=O)c2cc(OCC(=O)O)ccc2O1	-2	-1	-4	24044*	-7	-7
C/C(=N\N1CCN(Cc2ccccc2Cl)CC1)c1ccc([N+](=O)[O-])cc1	/	/	/	/	10	/
Cc1nc2sccc2c(=S)[nH]1	/	-6	/	/	/	/
O=C(Cn1nnc(-c2cccs2)n1)N1CCc2ccccc2C1	1	-16	2	21633*	-2	-12
